Drawing on PubChem BioAssay, this text covers composite z-score and z-score for five compounds.

In assay [1] the test system is Plasmodium falciparum Sir2 (PF13_0152, Sir2A). The experiment in a line: pfSir2 binders on small-molecule microarrays, primary screen, biochemical, small-molecule microarray, 635 nm fluorescence (AID 1098).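 Also: score merges spot fluorescence intensity with its signal-to-noise ratio.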 The settings on record: small-molecule microarray binding, fluorescence 635 nm; higher = more signal.
Assay [2] can be described thus: small-molecule microarray binders of probe aDKK1, primary screen, biochemical, biotinylated probe, 635/667 nm fluorescence (AID 1099).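 Also: score merges 667nm spot fluorescence with signal to noise across triplicate slides.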 The settings on record: higher = more signal.
Assay [3] in a line: small-molecule microarray binders of probe aCHRDL2, primary screen, biochemical, biotinylated probe, 635/667 nm fluorescence (AID 1100). The settings on record: higher = more signal.
Assay [4] is described as follows: splicing luciferase reporter signal modulators, primary screen, spliceosome inhibition project, cell-based, HEK293, splice +/- reporter (AID 1101).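 Also: HEK293 cells carrying a splicing-competent luciferase reporter gene; test concentration not given here.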 The settings on record: luminescence, 24 h, higher = more signal, called active from +8 up or from −8 down. (In a reporter assay the amount or activity of a reporter protein is the signal.)
For assay [5], the target named is Fibroblast growth factor 10 (Homo sapiens) (UniProt O15520). The experiment in a line: FGF10 binders on small-molecule microarrays, primary screen, biochemical, small-molecule microarray, 635 nm fluorescence (AID 1102). The settings on record: FGF10 binding, fluorescence 635 nm, higher = more signal.
Assay [6] has as its system glycogen synthase kinase-3 (GSK3A per assay name; protocol says GSK3B). The experiment in a line: GSK3 binders on small-molecule microarrays, primary screen, biochemical, small-molecule microarray, 635 nm fluorescence, GSK3A (AID 1103). Also: the record names both GSK3A and GSK3B. To be noted: small-molecule microarray binding, fluorescence 635 nm; higher = more signal.
The target in assay [7] is Epidermal growth factor receptor (Homo sapiens) (UniProt P00533). Nature of the assay: EGFR binders on small-molecule microarrays, primary screen, biochemical, small-molecule microarray, 635 nm fluorescence (AID 1104).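 Also: score merges 667 nm emission intensity with spot signal to noise over triplicate slides.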 The settings on record: EGFR binding, higher = more signal.
Assay [8] addresses Follistatin-related protein 3 (Homo sapiens) (UniProt O95633). The experiment in a line: FSTL3 binders on small-molecule microarrays, primary screen, biochemical, small-molecule microarray, 635 nm fluorescence (AID 1105).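 Also: score merges emission near 667 nm and signal to noise per printed spot across three slides.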 To be noted: FSTL3 binding, higher = more signal.
The target of assay [9] is Dickkopf-related protein 1 (Homo sapiens) (UniProt O94907). The experiment in a line: DKK1 binders on small-molecule microarrays, primary screen, biochemical, small-molecule microarray, 635 nm fluorescence scan (AID 1106).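 Also: score merges emission near 667 nm with signal to noise over three replicate slides.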 The settings on record: DKK1 binding, higher = more signal.
Assay [10] deals with Inhibin beta A chain (activin A). The experiment in a line: INHBA (activin A) binders on microarrays, primary screen, biochemical, small-molecule microarray, 635 nm fluorescence scan (AID 1107).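 Also: mouse activin A protein probed at 4.33 µg/mL on printed slides; score merges bound-protein fluorescence near 667 nm with spot signal-to-noise.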 The settings on record: small-molecule microarray binding, higher = more signal.
Assay [11] relates to Human papillomavirus type 1a protein E7 (residues 44-93). The experiment in a line: HPV1a E7 fragment binders on microarrays, primary screen, biochemical, small-molecule microarray, residues 44-93, 635 nm fluorescence (AID 1108).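 Also: E7 fragment applied at 1 µg/mL in TBST for 1 h at 4 C; score combines spot fluorescence with its signal to noise ratio.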 The settings on record: small-molecule microarray binding, fluorescence 635 nm; higher = more signal.
The nature of assay [12]: modulators of HCV replicon luciferase signal, primary screen, HCV replication inhibitor project, Huh7 cells, luciferase reporter (AID 1109).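 Also: huh7 hepatoma cells harbouring a luciferase neomycin HCV replicon reporter; luciferase luminescence as measure of HCV replicon replication; test concentration not given here.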 The settings on record: 48 h, higher = more signal. (In general: Replicon systems follow genome replication, usually without infectious particles.)
Assay [13] has as its target Left-right determination factor 2 (Homo sapiens) (UniProt O00292). Nature of the assay: LEFTY2 binders on small-molecule microarrays, primary screen, biochemical, small-molecule microarray, 635 nm fluorescence scan (AID 1110). To be noted: LEFTY2 binding, higher = more signal.
The target in assay [14] is Calmodulin-1 (Homo sapiens) (UniProt P0DP23). The experiment in a line: CALM1 binders on microarrays, EGTA buffer, profiling panel, biochemical, small-molecule microarray, Cy5-labelled CALM1 (AID 1111).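 Also: labelled calmodulin applied in Tris saline Tween buffer holding calcium plus EGTA and DTT.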 The settings on record: Cy5-CALM1 binding fluorescence, higher = more signal.
For assay [15] the target is unchanged. Nature of the assay: calcium-bound CALM1 binders on microarrays, profiling panel, artefact control for SMM control-protein annotation, biochemical, small-molecule microarray, Cy5-labelled CALM1, plus calcium (AID 1112).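 Also: score merges spot fluorescence with signal to noise from triplicate slides.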 To be noted: Cy5-CALM1 binding fluorescence, higher = more signal.
Assay [16] is described as follows: small-molecule microarray binders of probe aWnt5a, primary screen, biochemical, biotinylated probe, 635/667 nm fluorescence (AID 1113).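 Also: score merges 667 nm fluorescence intensity with signal-to-noise per printed feature.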 To be noted: higher = more signal.
Assay [17] in a line: small-molecule microarray binders of probe aShh, primary screen, biochemical, biotinylated probe, 635/667 nm fluorescence (AID 1114).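 Also: probe is biotin-labelled aShh protein from a stem cell growth factor screen; measures binding of labelled protein to compounds printed on the slide; score merges feature fluorescence at 667 nm with signal-to-noise.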 The settings on record: higher = more signal.
A short description of assay [18]: small-molecule microarray binders of probe aNog, primary screen, biochemical, biotinylated probe, 635/667 nm fluorescence (AID 1115).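 Also: probe is biotinylated aNog protein used at 0.15 µg/mL for 1 h at 4 C; z-score combines 667 nm fluorescence of each spot with its signal to noise.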 To be noted: higher = more signal.
Assay [19] concerns the target Torsin-1A-interacting protein 1 (Homo sapiens) (UniProt Q5JTV8). The experiment in a line: LAP1 binders from COS7 cell lysate, primary screen, small-molecule microarray, 635/667 nm fluorescence (AID 1116). The settings on record: COS7-hLAP1 lysate binding, 635 nm fluorescence, higher = more signal.
Assay [20] concerns the target Alpha-bungarotoxin (Bungarus multicinctus) (UniProt P60615). The experiment in a line: alpha-bungarotoxin binders on microarray, profiling panel, artefact control for SMM control protein annotation, biochemical, small-molecule microarray, Alexa647 label, 635/667 nm fluorescence (AID 1117). The settings on record: alpha-BTX-A647 binding fluorescence, higher = more signal.

The structures appear in SMILES notation. Calls of active or inactive are those of the source.

Follistatin-related protein 3 (Homo sapiens), sequence (O95633 whole entry, looked up): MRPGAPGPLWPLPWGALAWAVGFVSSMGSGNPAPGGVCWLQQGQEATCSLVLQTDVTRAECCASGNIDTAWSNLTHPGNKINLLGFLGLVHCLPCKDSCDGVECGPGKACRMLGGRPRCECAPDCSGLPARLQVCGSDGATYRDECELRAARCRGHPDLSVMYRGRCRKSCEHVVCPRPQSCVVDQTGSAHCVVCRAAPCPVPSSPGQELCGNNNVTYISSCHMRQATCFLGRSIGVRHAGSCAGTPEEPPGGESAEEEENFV
Fibroblast growth factor 10 (Homo sapiens), sequence (O15520 whole entry, looked up): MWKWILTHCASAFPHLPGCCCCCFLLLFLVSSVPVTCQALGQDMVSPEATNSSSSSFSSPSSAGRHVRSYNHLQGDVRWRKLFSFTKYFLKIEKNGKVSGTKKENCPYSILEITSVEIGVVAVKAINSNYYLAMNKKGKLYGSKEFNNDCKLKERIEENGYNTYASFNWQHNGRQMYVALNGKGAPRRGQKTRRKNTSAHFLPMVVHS
Epidermal growth factor receptor (Homo sapiens), sequence (P00533 whole entry, looked up): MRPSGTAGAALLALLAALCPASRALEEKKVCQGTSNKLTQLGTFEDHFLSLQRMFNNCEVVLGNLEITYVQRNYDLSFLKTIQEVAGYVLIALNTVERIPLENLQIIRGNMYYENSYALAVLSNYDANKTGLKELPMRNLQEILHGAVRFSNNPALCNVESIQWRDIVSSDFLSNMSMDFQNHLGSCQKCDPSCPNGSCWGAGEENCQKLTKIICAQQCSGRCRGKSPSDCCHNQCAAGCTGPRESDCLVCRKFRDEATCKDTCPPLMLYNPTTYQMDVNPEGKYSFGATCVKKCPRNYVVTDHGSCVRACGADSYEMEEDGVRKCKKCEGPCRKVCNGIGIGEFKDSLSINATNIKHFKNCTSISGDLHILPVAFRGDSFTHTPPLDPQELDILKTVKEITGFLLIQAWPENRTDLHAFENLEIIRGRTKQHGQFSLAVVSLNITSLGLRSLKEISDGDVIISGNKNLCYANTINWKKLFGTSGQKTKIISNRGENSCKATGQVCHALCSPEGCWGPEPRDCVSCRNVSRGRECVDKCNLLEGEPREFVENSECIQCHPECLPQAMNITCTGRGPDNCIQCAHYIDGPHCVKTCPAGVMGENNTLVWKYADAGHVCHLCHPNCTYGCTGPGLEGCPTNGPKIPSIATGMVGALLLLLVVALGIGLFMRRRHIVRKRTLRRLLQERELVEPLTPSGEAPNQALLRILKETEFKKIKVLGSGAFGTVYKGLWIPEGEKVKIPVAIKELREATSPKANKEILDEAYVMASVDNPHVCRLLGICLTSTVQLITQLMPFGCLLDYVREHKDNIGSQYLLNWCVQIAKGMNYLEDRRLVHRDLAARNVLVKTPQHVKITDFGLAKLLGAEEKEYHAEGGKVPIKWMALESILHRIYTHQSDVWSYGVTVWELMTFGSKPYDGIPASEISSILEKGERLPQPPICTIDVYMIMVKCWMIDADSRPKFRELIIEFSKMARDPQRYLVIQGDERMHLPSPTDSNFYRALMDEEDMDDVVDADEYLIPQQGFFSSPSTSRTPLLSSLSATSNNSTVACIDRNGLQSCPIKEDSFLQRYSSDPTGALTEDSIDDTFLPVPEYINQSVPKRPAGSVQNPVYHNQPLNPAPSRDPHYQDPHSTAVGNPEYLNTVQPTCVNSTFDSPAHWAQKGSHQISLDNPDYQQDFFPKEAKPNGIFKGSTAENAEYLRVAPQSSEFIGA
Dickkopf-related protein 1 (Homo sapiens), sequence (O94907 whole entry, looked up): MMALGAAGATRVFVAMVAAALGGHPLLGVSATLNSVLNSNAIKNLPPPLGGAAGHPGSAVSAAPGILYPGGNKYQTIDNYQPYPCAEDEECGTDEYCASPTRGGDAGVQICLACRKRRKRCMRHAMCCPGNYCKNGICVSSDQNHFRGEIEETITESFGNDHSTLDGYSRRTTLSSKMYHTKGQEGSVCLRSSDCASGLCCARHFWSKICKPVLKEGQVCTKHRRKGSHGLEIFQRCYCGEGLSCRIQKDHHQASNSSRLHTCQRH
Left-right determination factor 2 (Homo sapiens), sequence (O00292 whole entry, looked up): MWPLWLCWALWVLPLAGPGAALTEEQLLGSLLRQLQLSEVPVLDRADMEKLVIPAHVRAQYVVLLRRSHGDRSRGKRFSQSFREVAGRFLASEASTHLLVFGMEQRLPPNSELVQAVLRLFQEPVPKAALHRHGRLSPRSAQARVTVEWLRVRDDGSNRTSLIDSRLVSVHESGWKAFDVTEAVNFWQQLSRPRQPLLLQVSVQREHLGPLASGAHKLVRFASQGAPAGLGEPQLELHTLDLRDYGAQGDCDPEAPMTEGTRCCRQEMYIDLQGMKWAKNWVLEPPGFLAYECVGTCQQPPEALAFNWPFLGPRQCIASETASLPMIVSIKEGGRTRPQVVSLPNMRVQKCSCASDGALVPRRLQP
Torsin-1A-interacting protein 1 (Homo sapiens), sequence (Q5JTV8 whole entry, looked up): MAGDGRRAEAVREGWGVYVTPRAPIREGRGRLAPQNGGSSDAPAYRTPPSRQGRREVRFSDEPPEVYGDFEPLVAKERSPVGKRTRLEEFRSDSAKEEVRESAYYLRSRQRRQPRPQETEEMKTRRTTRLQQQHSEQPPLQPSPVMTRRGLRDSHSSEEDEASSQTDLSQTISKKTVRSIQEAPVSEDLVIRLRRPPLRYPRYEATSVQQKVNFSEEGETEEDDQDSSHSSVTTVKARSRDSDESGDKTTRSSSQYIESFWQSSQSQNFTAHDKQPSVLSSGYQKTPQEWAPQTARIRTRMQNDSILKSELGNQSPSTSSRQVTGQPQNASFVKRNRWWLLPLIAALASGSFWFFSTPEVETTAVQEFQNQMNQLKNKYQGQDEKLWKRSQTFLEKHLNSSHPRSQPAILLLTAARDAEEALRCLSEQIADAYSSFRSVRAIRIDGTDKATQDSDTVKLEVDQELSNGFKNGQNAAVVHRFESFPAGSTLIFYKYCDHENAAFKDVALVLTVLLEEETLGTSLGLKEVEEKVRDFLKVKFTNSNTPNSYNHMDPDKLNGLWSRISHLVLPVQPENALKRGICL
Alpha-bungarotoxin (Bungarus multicinctus), sequence (P60615 whole entry, looked up): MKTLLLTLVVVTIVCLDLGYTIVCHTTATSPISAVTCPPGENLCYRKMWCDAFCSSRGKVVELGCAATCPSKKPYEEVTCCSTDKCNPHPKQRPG

With `COC(=O)[C@@]1(Cc2ccc(F)cc2)[C@H]2c3cc(C(=O)N(C)C)n(Cc4ccc(C)o4)c3C[C@H]2CN1C(=O)c1ccccc1`, the composite z-score in assay [1] was 1.29; in [2], 2.05; in [3], 0.495; in assay [5] it was 0.152; in assay [6], 0.102; in assay [7], -1.87. In addition, the composite z-score is -1.13 in assay [8]; -1.39 in assay [9]; 1.07 in assay [10]; -0.0043 in [11]; -1.14 in [13]; 1.81 in assay [14]. Also, the composite z-score was -0.969 in [15]; 0.749 in [16]; 1.85 in [17]; 3.48 in [18]; 5.2 in assay [19]; -1.73 in assay [20]. Also, the figures for the z-score in assay [4] and in assay [12] were -1.6 (inactive) and -0.8, respectively.

Take `COCCOC(=O)N1C(=O)[C@@]2(c3cc(C#CCCO)ccc31)[C@H](c1ccc(O)cc1)N1[C@H](c3ccccc3)[C@H](c3ccccc3)OC(=O)[C@H]1[C@@H]2C(=O)N1CCN(c2ncccn2)CC1`: the composite z-score in assay [1] was 1.71; in [2], -0.365; in assay [3] it was -0.0062; in [5], 1.11; in [6] it was 1.31; in assay [7], 0.36. In addition, the composite z-score in assay [8] turned out to be 0.899; in assay [9] it was 0.417; in assay [10], 1.29; in assay [11], 1.17; in assay [13] it was 0.613; in assay [14] it was 1.42. The composite z-score in [15] worked out at 0.374; in assay [16], 0.594; in [17], 0.918; in assay [18] it was 2.56; in assay [19], 1.68; in assay [20], 1.47. The z-score is -0.0232 (inactive) in assay [4] and -0.305 in assay [12].

For the compound `CCCCCN1CC=CC23O[C@@H]4C=CCOC(=O)[C@@H]4[C@H]2C(=O)N(C(C)CO)[C@@H]3C1=O` (stereo not given in full), the composite z-score was 1.4 in assay [1]; -0.162 in assay [2]; 0.381 in assay [3]; -0.571 in [5]; -0.831 in assay [6]; -1.44 in assay [7]. In addition, the composite z-score in assay [8] is -1.25; in [9], -0.693; in assay [10], -0.469; in assay [11], -0.967; in assay [13], -1.39; in [14] it was -0.0225. The composite z-score in assay [15] was -0.0583; in assay [16] it was -0.176; in assay [17], -0.0146; in assay [18] it was 1.04; in assay [19], -0.901; in assay [20], -0.394. The z-score is 1.03 (inactive) in assay [4] and 1.01 in assay [12].

`C=CC[C@]1(C(N)=O)N=C(c2ccc(OCCCO)cc2)O[C@H]1c1ccccc1`: the composite z-score in assay [1] was 1.3; in assay [2] it was 0.351; in [3], 1.11; in assay [5] it was -0.304; in assay [6], -0.195; in assay [7], -1.03. Also, the composite z-score in assay [8] was -0.882; in assay [9] it was -0.539; in [10], 1.08; in assay [11], -0.434; in assay [13], -0.524; in assay [14] it was 0.27. The composite z-score in [15] was -0.665; in [16] it was -0.0685; in assay [17], 0.401; in [18], 0.041; in assay [19] it was 1.59; in assay [20], 0.947. In addition, the results for the z-score in [4] and in [12] were 0.27 (inactive) and -0.31, respectively.

`O=C1C2C=CC(C(O)c3ccc(-c4ccccc4)s3)N(Nc3ccccc3)C2C(=O)N1c1ccccc1` (stereo not given): the composite z-score in assay [1] was 1.5; in assay [2], 0.753; in assay [3], 0.953; in [5], 0.722; in assay [6], 0.808; in assay [7], -0.0664. In addition, the composite z-score in [8] is 1.03; in assay [9] it was -0.632; in assay [10] it was 0.845; in assay [11], 1.47; in assay [13], -0.44; in [14], 1.45. The composite z-score in assay [15] is 0.133; in assay [16], 0.105; in [17], 0.634; in assay [18], 1.38; in [19], 0.537; in assay [20], 1.46. Further, the z-score was 1.1 (inactive) in [4] and -0.978 in [12].
